AmpC no deterg: blocks E. coli AmpC beta-lactamase in detergent-free assay; AmpC nitrocefin hydrolysis, absorbance 480 nm, 0.0001% Triton; 0.52% of 330,000 active; Potency, µM (top dose mostly 57.1 µM), inactives show at the highest dose activity change, negative = inhibition, usual class: inhibitors; P00811;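 further: potency means the concentration at half of the fitted maximal effect; plate controls were no compound for no effect and no enzyme for full effect; nearly all actives have a fitted effect of over 20% in size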
Target sequence (P00811 whole entry, looked up): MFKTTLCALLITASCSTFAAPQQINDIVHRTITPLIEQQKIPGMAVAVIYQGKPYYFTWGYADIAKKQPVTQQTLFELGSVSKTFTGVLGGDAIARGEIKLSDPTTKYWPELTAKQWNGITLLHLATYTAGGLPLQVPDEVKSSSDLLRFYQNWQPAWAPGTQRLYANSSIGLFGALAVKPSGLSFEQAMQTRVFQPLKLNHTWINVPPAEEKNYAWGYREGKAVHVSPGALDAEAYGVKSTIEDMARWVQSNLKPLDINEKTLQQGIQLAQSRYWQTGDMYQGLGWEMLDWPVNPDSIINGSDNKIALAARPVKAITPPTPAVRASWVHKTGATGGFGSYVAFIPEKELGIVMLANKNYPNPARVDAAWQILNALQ
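20 mM phosphate pH 7.0 + 0.01% (detergent screen) or 0.0001% Triton X-100; 5.3 nM AmpC reagent; cpd preinc 15 min RT; nitrocefin (800 uM stock) to start; A480 q20 s × 4 min; Activity was normalised to no-enzyme and no-compound control wells.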
Pf growth 96h: P. falciparum growth inhibition at 96 hour, primary screen for plastid delayed-death inhibitors. Potency, µM (top dose mostly 28.7 µM), inactives show at the top dose activity change, negative = inhibition, most hits filed as inhibitors. P. falciparum luciferase reporter growth, 96 h. AID 504834. 6.9% of 320,000 active; further: potency means the concentration at half of the fitted maximal effect; on the % scale 0 is the no-effect control and ±100 the full control effect
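Two parasite generations (96 h, 37 C, 5% CO2) of compound exposure in infected erythrocytes (0.05% parasitemia, 2% hematocrit). Luciferase-reporter P. falciparum; decreased luminescence indicates inhibited growth, aimed at apicoplast-acting delayed death.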
SARS PLpro yeast-1: SARS-CoV PLP inhibition in yeast; AID 485353; 0.19% of 330,000 active; Potency, µM (doses to about 32.9 µM), inactives show at the top dose activity, positive = growth rescue, most hits filed as activators; S. cerevisiae expressing SARS-CoV PLpro, growth rescue; calls by dose curve; further: potency means the concentration at half of the fitted maximal effect; 0% is about no effect; nearly all actives have a fitted effect of over 55% in size
Sm TGR block: blocks Schistosoma mansoni thioredoxin glutathione reductase; AID 485364; Q962Y6; purified TGR, DTNB reduction, TNB absorbance 405 nm; 3% of 360,000 active; Potency, µM (doses to about 114 µM), for inactives: at the highest dose activity change, negative = inhibition, hits mostly inhibitors; further: potency means the concentration at half of the fitted maximal effect; on the % scale 0 is the no-effect control and ±100 the full control effect; nearly all actives have a fitted effect of over 60% in size
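TGR 20 nM + NADPH 100 uM (dispensed conc.), cpd preinc 15 min RT; start with NADPH (500 uM addition) then DTNB (15 mM addition). Kinetic TNB absorbance, 405 nm filter. Four-parameter Hill fit across titration.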
Pf growth 48h: P. falciparum growth inhibition at 48 hours (one generation). Potency, µM (highest dose often 28.7 µM), for the others: at the top dose activity change, negative = inhibition, hits mostly inhibitors. 5.9% of 310,000 active. AID 504832. P. falciparum luciferase growth in erythrocytes, 48 h; further: potency means the concentration at half of the fitted maximal effect; on the % scale 0 is the no-effect control and ±100 the full control effect
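Here the parasites carry a stable luciferase gene and grow inside erythrocytes in Albumax-based RPMI medium with compound for one erythrocytic cycle. Activity is scored as loss of luminescent signal.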
AmpC inh detg: inhibitors of E. coli AmpC beta-lactamase with detergent | AmpC hydrolysis of nitrocefin, absorbance 480 nm, 0.01% Triton | AID 485294 | P00811 | Potency, µM (titrated, usually from 114 µM), without a hit: at the top dose activity change, negative = inhibition, actives largely listed as inhibitors | 0.041% of 370,000 active;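 further: potency means the concentration at half of the fitted maximal effect; 0% = no-compound wells and -100% = no-enzyme wells; nearly all actives have a fitted effect of over 25% in size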
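20 mM phosphate pH 7.0 + 0.01% (detergent screen) or 0.0001% Triton X-100; 5.3 nM AmpC reagent; cpd preinc 15 min RT; nitrocefin (800 uM stock) to start; A480 q20 s × 4 min; Activity was normalised to no-enzyme and no-compound control wells.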
SARS PLpro yeast-2: Validates SARS-CoV PLpro inhibitor hits in yeast | shares compounds with SARS PLpro yeast-1 | yeast expressing SARS-CoV PLpro, growth phenotype rescue | calls only | 19% of 1,000 active | AID 652038; call rule not given here
Numbers without * were called inactive; [ ] = another dose, or the depositor's remark. Sampled rows, rich in hits. Any-hit rate of the full collection: about 12%. Unless noted, the call rests on the fitted dose curve; in most records, active means well fitted curve in the direction sought with a large enough effect; inconclusive means small, poorly fitted or top-dose-only effect, or another doubt; inactive means no such curve, though single readings can be large; an effect the other way counts as inactive or inconclusive.

How did CCOC(=O)N1CCN(CC(O)COCc2ccccc2)CC1 (centres undefined) do in these assays?
AmpC no deterg: -4%; Pf growth 96h: 51%; SARS PLpro yeast-1: inconclusive; Sm TGR block: 5%; Pf growth 48h: 45%; AmpC inh detg: -17%; SARS PLpro yeast-2: inactive

Results for Cc1ccc(SCC(=O)OCC(=O)N(CCC#N)c2ccccc2)cc1C ?
AmpC no deterg: 26%; Pf growth 96h: -16%; SARS PLpro yeast-1: 4%; Sm TGR block: inconclusive; Pf growth 48h: -13%; AmpC inh detg: 0%

How did CC1=C(C(=O)OCc2ccccc2)C(/C=C/c2ccccc2)NC(=S)N1 (centres undefined) do in these assays?
AmpC no deterg: -34%; Pf growth 96h: inconclusive; Sm TGR block: 1%; Pf growth 48h: inconclusive; AmpC inh detg: inconclusive; SARS PLpro yeast-2: active

Results for COc1cccc(C(Nc2ccccn2)c2oc(CO)cc(=O)c2O)c1 (centres undefined) ?
AmpC no deterg: -25%; Pf growth 96h: -18%; SARS PLpro yeast-1: 11µM*; Sm TGR block: 3.2µM*; Pf growth 48h: 13%; AmpC inh detg: -13%; SARS PLpro yeast-2: inactive

Results for CCn1cc(S(=O)(=O)N2CCN(Cc3cccc(Cl)c3)CC2)cn1 ?
AmpC no deterg: 3%[2.29 µM]; Pf growth 96h: -57%[5.75 µM]; SARS PLpro yeast-1: -1%; Sm TGR block: -8%; Pf growth 48h: 8%; AmpC inh detg: -6%

Results for CNC(=O)Oc1ccc2ncccc2c1 ?
AmpC no deterg: -12%; Pf growth 96h: -5%; SARS PLpro yeast-1: 14µM*; Sm TGR block: -16%; Pf growth 48h: -13%; AmpC inh detg: inconclusive; SARS PLpro yeast-2: active

How did CCCCN(C(=O)CSc1nnc(-c2ccc(OC)cc2)n1CC)c1c(N)n(Cc2ccccc2)c(=O)[nH]c1=O do in these assays?
AmpC no deterg: 5%; Pf growth 96h: inconclusive; SARS PLpro yeast-1: inconclusive; Sm TGR block: 1%; Pf growth 48h: 1%; AmpC inh detg: -1%; SARS PLpro yeast-2: inactive

Results for CCOC(=O)C(C)/C(C)=N/NC(N)=S (centres undefined) ?
AmpC no deterg: -33%; Pf growth 96h: 4.7µM*; SARS PLpro yeast-1: inconclusive; Sm TGR block: -9%; Pf growth 48h: 1.3µM*; AmpC inh detg: -9%; SARS PLpro yeast-2: active

Results for Oc1cccc(/C=N/N2CCCCC2)c1O ?
AmpC no deterg: -15%; Pf growth 96h: 6%; SARS PLpro yeast-1: 0%; Sm TGR block: inconclusive; Pf growth 48h: 76%; AmpC inh detg: -1%

Results for COc1ccccc1NC(c1cccnc1)c1ccc2cccnc2c1O (centres undefined) ?
AmpC no deterg: -23%; Pf growth 96h: inconclusive; SARS PLpro yeast-1: 4.5µM*; Sm TGR block: 0%; Pf growth 48h: inconclusive; AmpC inh detg: inconclusive; SARS PLpro yeast-2: inconclusive

Results for CC(=O)Nc1ccc(-c2csc(NCc3ccco3)n2)cc1 ?
AmpC no deterg: -27%; Pf growth 96h: 0%; SARS PLpro yeast-1: inconclusive; Sm TGR block: -22%; Pf growth 48h: 162%; AmpC inh detg: -1%; SARS PLpro yeast-2: inactive

Results for Cc1ccc(NC(=S)/N=C(\N)Nc2nc(C)c3ccccc3n2)cc1C ?
AmpC no deterg: -9%; Pf growth 96h: 2.3µM*; SARS PLpro yeast-1: 10µM*; Sm TGR block: 7%; Pf growth 48h: 12µM*; AmpC inh detg: 7%; SARS PLpro yeast-2: active

How did COC(=O)c1c(NC(=O)CSc2nc3ccccc3c(=O)n2Cc2ccco2)sc(C)c1C do in these assays?
AmpC no deterg: -31%; Pf growth 96h: 32%; SARS PLpro yeast-1: inconclusive; Sm TGR block: -2%; Pf growth 48h: 14%; AmpC inh detg: -6%; SARS PLpro yeast-2: active

Results for N#C/C(=C\c1ccc(F)cc1)c1nc(-c2ccc(-c3ccccc3)cc2)cs1 ?
Sm TGR block: -116%; AmpC inh detg: 0%

Results for Cc1ccc(C)c(OC(=O)CSc2nnc(-c3ccc4c(c3)OCO4)o2)c1 ?
Sm TGR block: -24%; AmpC inh detg: 24%

Results for Cc1ccc(CCNC(=O)CCCc2nnc3n(C)c(=O)c4sccc4n23)cc1 ?
Sm TGR block: 0%; AmpC inh detg: 2%

Results for C/C(=C\C(=O)c1ccc(C)o1)Nc1ccc2c(c1)OCO2 ?
AmpC no deterg: -14%; Pf growth 96h: 31%; SARS PLpro yeast-1: inconclusive; Sm TGR block: 1%; Pf growth 48h: -11%; AmpC inh detg: -9%; SARS PLpro yeast-2: inactive

What do the screens show for `O=Cc1c(Sc2ccccc2)nc2ccccn2c1=O`?
AmpC no deterg: -9%; Pf growth 96h: 7.4µM*; SARS PLpro yeast-1: inconclusive; Sm TGR block: -14%; AmpC inh detg: 0%; SARS PLpro yeast-2: inactive

What do the screens show for `Cc1ccc2oc(C(=O)NCC(c3ccc(Cl)cc3)N3CCOCC3)c(C)c2c1` (centres undefined)?
Sm TGR block: 6%; AmpC inh detg: 17%

What do the screens show for `Brc1ccc(OCc2nc(-c3ccccn3)n[nH]2)cc1`?
AmpC no deterg: -23%; Pf growth 96h: -58%; SARS PLpro yeast-1: inconclusive; Sm TGR block: 15%; AmpC inh detg: 0%; SARS PLpro yeast-2: active

What do the screens show for `O=C1OCCN1C(=O)[C@H]1[C@H](c2ccccc2)C(c2cccc(Cl)c2)=NN1c1ccccc1`?
AmpC no deterg: -17%; SARS PLpro yeast-1: inconclusive; SARS PLpro yeast-2: active

Results for O=c1c2c3c(sc2nc2n1CCCCC2)CCCC3 ?
AmpC no deterg: -1%; SARS PLpro yeast-1: 4.5µM*; Sm TGR block: -16%; Pf growth 48h: 120%; AmpC inh detg: -13%; SARS PLpro yeast-2: inactive

Results for COc1ccc(C(=O)NC2CC2)cc1OC1CCN(Cc2ccc(F)cc2F)CC1 ?
AmpC no deterg: -3%; Pf growth 96h: inconclusive; SARS PLpro yeast-1: 0%; Sm TGR block: 0%; Pf growth 48h: inconclusive; AmpC inh detg: inconclusive

Source: PubChem BioAssay (National Center for Advancing Translational Sciences (NCATS))
